For assay [1] the following is noted: Ebola virus entry assay, green fluorescence channel.
For assay [2] the following is noted: Ebola virus entry assay, blue channel fluorescence.
The conditions of assay [3]: Ebola virus entry assay, green fluorescence channel. The source holds these as a separate data set.
For assay [4] the following is noted: Ebola virus entry assay, ratio channel readout.
For assay [5] the following is noted: Ebola virus entry assay, blue channel fluorescence. The source holds these as a separate data set.
The conditions of assay [6]: Ebola virus entry assay, ratio channel.
The conditions of assay [7]: Ebola virus entry assay, reporter ratio channel; AC50: Channel type: primary unless noted; outcome: Channel type: primary unless noted.
The conditions of assay [8]: Ebola virus entry cell assay, ratio channel.
The conditions of assay [9]: Ebola virus entry reporter assay, green channel fluorescence. In general terms: In a reporter assay the amount or activity of a reporter protein is the signal.
The nature of assay [10]: Immunotoxin (HA22) sensitization/mitigation study. Vehicle arm (PBS) (AID 1159510). Also: potency is read from the fitted curve at half-maximal effect. The settings on record: cancer cells viability with PBS vehicle (HA22 study); series mostly up to 46.1 µM.
Assay [11] is described as follows: Immunotoxin (SS1P) sensitization/mitigation study. Vehicle arm (DMEM) (AID 1159513). Also: potency is read from the fitted curve at half-maximal effect. To be noted: cell viability with vehicle (DMEM); series mostly up to 46.1 µM.

Where “and” joins values, the source holds several entries; their conditions need not be identical. Identical values can stand only once. A number with no mark means an inactive call. For part of these data: Entries with a potency or affinity are not part of this list. Calls of active or inactive are those of the source.
For efficacy in this document: 0% is about no effect.

One may read the AC50 as the concentration at which the activity in the assay is half-maximal. As for `CN(C)CCCN1c2ccccc2CCc2ccc(Cl)cc21`, in assay [1], the efficacy was -191%. The AC50 in assay [2] is 7.94 µM (active); in [4] it was 6.31 µM (active); in assay [5] it was 3.16 µM (active); in assay [6], 3.16 µM (active); in assay [8], 6.31 µM (active). Besides, the call in [3] was inactive. For the same molecule, in assay [7], the outcome is “inactive [Channel type: confirmation]”.
Take `CNCC[C@H](Oc1cccc2ccccc12)c1cccs1`: the efficacy in assay [1] is -133%. The AC50 in [2] is 11.2 µM (active); in assay [5] it was 6.31 µM (active); in [6], 3.55 µM (active); in assay [7] it was 3.55 µM (active); in [8], 10 µM (active). In addition, the call in assay [3] and in [4] was inactive.
Consider `CN1CCC(=C2c3ccccc3C=Cc3ccccc32)CC1`, for which, in assay [1], the efficacy was 67.2%. Moreover, the molecule was called inactive in assay [2], in [3], in assay [4] and in assay [9]. For the same molecule, the half-maximal activity concentration (AC50) in assay [5] is 11.2 µM (active); in [6] it was 10 µM (active); in [7], 10 µM (active); in [8] it was 14.1 µM (active).
In the case of `CN(C)CCC[C@@]1(c2ccc(F)cc2)OCc2cc(C#N)ccc21`, the efficacy in [1] is 55%. Besides, the molecule was classed as inactive in assay [2], in [3], in [4], in [6], in [9] and in assay [8]. The AC50 in assay [5] and in assay [7] was 39.8 µM (active) in each case.
For `CN1CCN(C(c2ccccc2)c2ccccc2)CC1`, the efficacy in assay [1] is 84.8%. Moreover, the molecule was called inactive in assay [2], in assay [3], in assay [4], in [9] and in assay [8]. Besides, the figures for the AC50 in assay [5], in assay [6] and in assay [7] were 28.2 µM (active), 22.4 µM (active) and 22.4 µM (active), respectively.
For the molecule `CCCSc1ccc2nc(NC(=O)OC)[nH]c2c1`, the efficacy in assay [1] is 60.2%. Further, the molecule was called inactive in assay [2], in [3] and in [4]. The AC50 in assay [5] was 3.16 µM (active); in assay [6], 3.98 µM (active); in assay [8], 8.91 µM (active). In addition, the outcome in assay [7] is “inactive [Channel type: confirmation]”.
With `CSc1ccc2c(c1)N(CCC1CCCCN1C)c1ccccc1S2` (stereo not drawn), the efficacy in assay [1] is -213%. The AC50 was 10 µM (active) in [2]; 3.55 µM (active) in assay [5]; 3.16 µM (active) in assay [6]; 3.16 µM (active) in assay [7]; 6.31 µM (active) in [8]. Besides, the result in assay [3] and in assay [4] was inactive.
For the molecule `CCN(CC)CCN1C(=O)CN=C(c2ccccc2F)c2cc(Cl)ccc21`, the efficacy in assay [1] is 47.1%. Moreover, the molecule was classed as inactive in assay [2], in [3], in assay [4], in [6], in [9] and in assay [8]. The AC50 in assay [5] is 35.5 µM (active); in assay [7] it was 39.8 µM (active).
Consider `COc1cc2nc(N3CCN(C(=O)C4COc5ccccc5O4)CC3)nc(N)c2cc1OC` (stereo not drawn), for which the efficacy in [1] is 97.9%. The molecule was classed as inactive in assay [2], in assay [3], in assay [4] and in assay [8]. For the same molecule, the AC50 in assay [5], in [6] and in [7] was 15.8 µM (active) in each case.
Take `COc1cc2c(cc1OC)C(=O)C(CC1CCN(Cc3ccccc3)CC1)C2` (stereo not drawn): in [1], the efficacy is 108%. Also, the outcome in [2], in assay [3], in [4], in [9] and in [8] was inactive. Moreover, the concentration at half-maximal activity (AC50) in [5] was 35.5 µM (active); in assay [6], 22.4 µM (active); in [7], 22.4 µM (active).
Regarding `COCCCC/C(=N\OCCN)c1ccc(C(F)(F)F)cc1`, the efficacy in [1] is 124%. Besides, the molecule was called inactive in assay [2], in assay [3], in assay [4] and in [8]. For the same molecule, the AC50 was 15.8 µM (active) in [5], 14.1 µM (active) in assay [6] and 14.1 µM (active) in assay [7].
Regarding `Cc1nc(Nc2ncc(C(=O)Nc3c(C)cccc3Cl)s2)cc(N2CCN(CCO)CC2)n1`, the efficacy in assay [1] is 82.9%. Besides, the outcome in assay [2], in assay [3], in [4] and in assay [9] was inactive. Further, the half-maximal activity concentration (AC50) in assay [5] was 8.91 µM (active); in assay [6] it was 7.94 µM (active); in assay [7], 7.94 µM (active); in assay [8], 28.2 µM (active). Moreover, the Potency in assay [10] is 5.9 µM (active); in assay [11] it was 20.9 µM (active).
As for `CNCCCC1c2ccccc2C=Cc2ccccc21`, the efficacy in [1] was 60.1%. Further, the AC50 in [2] was 11.2 µM (active); in assay [4], 8.92 µM (active); in assay [5] it was 10 µM (active); in assay [6] it was 8.91 µM (active); in [7], 8.91 µM (active); in assay [8] it was 8.91 µM (active). In addition, the molecule was classed as inactive in [3].
In the case of `CC12CC3CC(C)(C1)CC(N)(C3)C2`, the efficacy in assay [1] is 58.3%. For the same molecule, the molecule was classed as inactive in [2], in assay [3], in assay [4], in [9] and in [8]. Also, the AC50 in assay [5], in assay [6] and in [7] was 14.1 µM (active) throughout.
With `CCCCc1oc2ccc(NS(C)(=O)=O)cc2c1C(=O)c1ccc(OCCCN(CCCC)CCCC)cc1`, the efficacy in [1] is -249%. For the same molecule, the AC50 in assay [2] is 7.08 µM (active); in assay [5], 0.891 µM (active); in assay [6], 0.891 µM (active); in assay [8], 3.16 µM (active). The outcome in assay [3] and in [4] was inactive. For the same molecule, the outcome in assay [7] is “inactive [Channel type: confirmation]”.
As for `CC(N)C12CC3CC(CC(C3)C1)C2` (stereo not drawn), the efficacy in [1] was 56.9%. For the same molecule, the molecule was classed as inactive in assay [2], in [3], in assay [4] and in [8]. The AC50 in assay [5], in assay [6] and in [7] was 28.2 µM (active) throughout.
On to `CC[C@]1(O)C[C@@H]2CN(CCc3c([nH]c4ccccc34)[C@@](C(=O)OC)(c3cc4c(cc3OC)N(C)[C@H]3[C@@](O)(C(=O)OC)[C@H](OC(C)=O)[C@]5(CC)C=CCN6CC[C@]43[C@@H]65)C2)C1`, for which the efficacy in assay [1] is -50.1% and 54.6%. Besides, the AC50 is 0.0009 µM (active) in assay [2]; 0.794 µM (active) in [5]; 1 µM (active) and 891 nM (active) in assay [6]; 1 µM (active) and 891 nM (active) in [7]; 0.01 µM (active) in assay [8]. The result in assay [3] and in assay [4] was inactive.
For the molecule `CN1CCN(CCCN2c3ccccc3Sc3ccc(C(F)(F)F)cc32)CC1`, the efficacy in [1] is -186%. The half-maximal activity concentration (AC50) in assay [2] was 7.08 µM (active); in [5], 3.55 µM (active); in assay [6], 2.82 µM (active); in assay [8], 3.98 µM (active). In addition, the molecule was classed as inactive in [3] and in assay [4]. Besides, the outcome in [7] is “inactive [Channel type: confirmation]”.
